First the molecules themselves.
B1: PhoQ; a variant is named by its letters at X, in order, P23837 (parent)
chain: MKKLLRLFFPLSLRVRFLLATAAVVLVLSLAYGMVALIGYSVSFDKTTFRLLRGESNLFYTLAKWENNKLHVELPENIDKQSPTMTLIYDENGQLLWAQRDVPWLMKMIQPDWLKSNGFHEIEADVNDTSLLLSGDHSIQQQLQEVREDDDDAEMTHSVAVNVYPATSRMPKLTIVVVDTIPVELKSSYMVWSWFIYVLSANLLLVIPLLWVAAWWSLRPIEALAKEVRELEEHNRELLNPATTRELTSLVRNLNRLLKSERERYDKYRTTLTDLTHSLKTPLXXLQXXLRSLRSEKMSVSDAEPVMLEQISRISQQIGYYLHRASMRGGTLLSRELHPVAPLLDNLTSALNKVYQRKGVNISLDISPEISFVGEQNDFVEVMGNVLDNACKYCLEFVEISARQTDEHLYIVVEDDGPGIPLSKREVIFDRGQRVDTLRPGQGVGLAVAREITEQYEGKIVAGESMLGGARMEVIFGRQHSAPKDE

In all, about 140,000 sequences were measured (“enrichment ratio after two sorts for PhoP signalling”: median about 0, highest 2% from about 11 on). For the sample, the highest values were picked, then their nearest neighbours and some sequences at random. A value given as a limit tells only on which side of the number the result lay.

The assay covers variants of B1. The assay can be described thus: enrichment ratio after two sorts for PhoP signalling (ratio (wild type AVST 3.29)); higher = more functional. The conditions noted are these: with PhoP (E. coli).
For IIML, the enrichment ratio is at most 0.25.

For the variant SPML, the enrichment ratio is at most 0.25.

With SCML, the enrichment ratio came to 11.2.

In the case of SSML, the enrichment ratio was found to be 23.6.

For the variant HYKH, the enrichment ratio was at most 0.25.

As for GCEP, the enrichment ratio is at most 0.25.

As for RQGY, the enrichment ratio was at most 0.25.

Take QQRM: the enrichment ratio was at most 0.25.

As for IQNM, the enrichment ratio was at most 0.25.

In the case of QSWN, the enrichment ratio turned out to be 21.4.

As to FTWN, the enrichment ratio is at most 0.25.

Take QLWN: the enrichment ratio is at most 0.25.

As for FFWN, the enrichment ratio is at most 0.25.

Regarding QQNM, the enrichment ratio is 16.3.

For FVWN, the enrichment ratio is at most 0.25.

Take QTWI: the enrichment ratio worked out at 3.53.

Take QTWN: the enrichment ratio is 16.8.

For the variant QSQN, the enrichment ratio was at most 0.25.

QGWN: the enrichment ratio is 16.6.

On to QVFE, for which the enrichment ratio is at most 0.25.

Take EYFQ: the enrichment ratio was at most 0.25.

As for FTGV, the enrichment ratio is at most 0.25.

In the case of FFRA, the enrichment ratio was at most 0.25.

LYHH: the enrichment ratio is at most 0.25.

As for EIFG, the enrichment ratio was at most 0.25.

Take FPWN: the enrichment ratio was at most 0.25.

Turning to QPWL, the enrichment ratio was at most 0.25.

On to MAWI, for which the enrichment ratio is 8.24.

Turning to MAWL, the enrichment ratio turned out to be 12.

In the case of QRWL, the enrichment ratio was at most 0.25.

In the case of TPWN, the enrichment ratio is at most 0.25.

Consider FCWL, for which the enrichment ratio was at most 0.25.

Regarding QQWN, the enrichment ratio came out at 13.8.

Consider QSWL, for which the enrichment ratio stood at 11.6.

In the case of KAWN, the enrichment ratio was at most 0.25.

As to MAWN, the enrichment ratio turned out to be 23.5.

Turning to NAWN, the enrichment ratio is at most 0.25.

On to YELN, for which the enrichment ratio came to 2.61.

Take KINA: the enrichment ratio was at most 0.25.

With IDLY, the enrichment ratio is at most 0.25.

On to SGPA, for which the enrichment ratio was at most 0.25.

Consider TVIM, for which the enrichment ratio was at most 0.25.

As to ALLC, the enrichment ratio stood at 1.19.

Regarding SWSV, the enrichment ratio is at most 0.25.

Turning to LKFM, the enrichment ratio is at most 0.25.

FEFH: the enrichment ratio was at most 0.25.

For the variant QQNL, the enrichment ratio is 14.9.

With QRWN, the enrichment ratio is at most 0.25.

On to QQEL, for which the enrichment ratio was at most 0.25.

QEYN: the enrichment ratio was at most 0.25.

For the variant QQRL, the enrichment ratio was at most 0.25.

With QRYN, the enrichment ratio is at most 0.25.

As to QIWN, the enrichment ratio was 27.2.

Take QQWL: the enrichment ratio worked out at 11.7.

As for QVWL, the enrichment ratio worked out at 1.05.

Turning to QPWN, the enrichment ratio was at most 0.25.

QQQL: the enrichment ratio was at most 0.25.

Regarding QIYN, the enrichment ratio worked out at 20.5.

In the case of LCAS, the enrichment ratio is at most 0.25.

As for AWQV, the enrichment ratio was at most 0.25.

QRPC: the enrichment ratio is at most 0.25.

With IARV, the enrichment ratio is at most 0.25.

With HCSE, the enrichment ratio is at most 0.25.

As to YKNC, the enrichment ratio was at most 0.25.

As for HYGG, the enrichment ratio is at most 0.25.

With ESAV, the enrichment ratio was found to be 2.02.

LFIM: the enrichment ratio was at most 0.25.

With WQAC, the enrichment ratio was at most 0.25.

For the variant MMIC, the enrichment ratio is at most 0.25.

For TQAI, the enrichment ratio came out at 3.21.

Regarding TQNE, the enrichment ratio was at most 0.25.

Turning to TQPI, the enrichment ratio is at most 0.25.

In the case of TQCG, the enrichment ratio worked out at 14.9.

Regarding TQIE, the enrichment ratio is at most 0.25.

On to FQCG, for which the enrichment ratio came to 1.7.

As to TQCP, the enrichment ratio is at most 0.25.

Consider TQCS, for which the enrichment ratio is 15.1.

As to TQCV, the enrichment ratio was found to be 10.8.

In the case of TQCA, the enrichment ratio turned out to be 17.6.

In the case of TQCE, the enrichment ratio amounted to 87.9.

For DWCG, the enrichment ratio was at most 0.25.

As to HAWL, the enrichment ratio was at most 0.25.

In the case of SAVY, the enrichment ratio came out at 1.85.

In the case of QKIT, the enrichment ratio was at most 0.25.

Take GSFP: the enrichment ratio is at most 0.25.

Consider DITR, for which the enrichment ratio is at most 0.25.

As to PWHF, the enrichment ratio was at most 0.25.

Regarding MSDL, the enrichment ratio is at most 0.25.

As to NNLP, the enrichment ratio was at most 0.25.

Regarding RETI, the enrichment ratio is at most 0.25.

For HCYR, the enrichment ratio is at most 0.25.

Turning to RHMQ, the enrichment ratio was at most 0.25.

Regarding WQYV, the enrichment ratio was at most 0.25.

As to RTWF, the enrichment ratio is at most 0.25.

SQYS: the enrichment ratio is at most 0.25.

As to FQCQ, the enrichment ratio is at most 0.25.

Consider TQQP, for which the enrichment ratio is at most 0.25.

With TQRL, the enrichment ratio was at most 0.25.

For TQCI, the enrichment ratio turned out to be 16.

In the case of TQYS, the enrichment ratio worked out at 12.5.

As for TQEL, the enrichment ratio is at most 0.25.

With TQCK, the enrichment ratio was determined as 1.24.

On to TQCL, for which the enrichment ratio stood at 12.5.

TQYK: the enrichment ratio was at most 0.25.

Regarding TQTH, the enrichment ratio stood at 6.85.

Consider TQCQ, for which the enrichment ratio was 27.8.

For WRPN, the enrichment ratio is at most 0.25.

As for GCIS, the enrichment ratio amounted to 2.07.

On to PPWA, for which the enrichment ratio is at most 0.25.

On to HQSY, for which the enrichment ratio was at most 0.25.

As for RKAR, the enrichment ratio is at most 0.25.

Regarding MEHS, the enrichment ratio is at most 0.25.

On to EHIP, for which the enrichment ratio was at most 0.25.

For TQSK, the enrichment ratio was at most 0.25.

As to TQWI, the enrichment ratio was 1.91.

Take TQCT: the enrichment ratio came out at 12.5.

On to RNCT, for which the enrichment ratio is at most 0.25.

Take NVSA: the enrichment ratio was at most 0.25.

For NQYE, the enrichment ratio was at most 0.25.

TQWA: the enrichment ratio was found to be 17.1.

For the variant HDSA, the enrichment ratio is at most 0.25.

As to TQSA, the enrichment ratio is 19.8.

As to TQYI, the enrichment ratio is at most 0.25.

As to WQCT, the enrichment ratio is at most 0.25.

Regarding TQYE, the enrichment ratio was found to be 35.7.

For the variant GFAI, the enrichment ratio is at most 0.25.

Consider GLPN, for which the enrichment ratio is at most 0.25.

With GAFM, the enrichment ratio was at most 0.25.

Turning to EVEQ, the enrichment ratio was at most 0.25.

As to FEQI, the enrichment ratio is at most 0.25.

For YIWG, the enrichment ratio was at most 0.25.

With TQTG, the enrichment ratio stood at 5.83.

In the case of TQRK, the enrichment ratio was at most 0.25.

TQSI: the enrichment ratio is 11.7.

Take WSSI: the enrichment ratio is at most 0.25.

For the variant TEFF, the enrichment ratio was determined as 6.49.

For the variant MCRI, the enrichment ratio is at most 0.25.

As to TELE, the enrichment ratio is 11.2.

On to HPLE, for which the enrichment ratio was at most 0.25.

Regarding MELE, the enrichment ratio was at most 0.25.

On to MEVE, for which the enrichment ratio is at most 0.25.

For the variant TEVE, the enrichment ratio was determined as 11.6.

In the case of TEYE, the enrichment ratio was at most 0.25.

Regarding RSQR, the enrichment ratio is at most 0.25.

Consider YMEV, for which the enrichment ratio is at most 0.25.

In the case of GDVA, the enrichment ratio is at most 0.25.

Take GDIV: the enrichment ratio was found to be 8.68.

As to GDNY, the enrichment ratio was at most 0.25.

Turning to TDVI, the enrichment ratio was 11.8.

For the variant LTVI, the enrichment ratio is at most 0.25.

For the variant GDTV, the enrichment ratio was found to be 13.7.

As for GDTM, the enrichment ratio came out at 4.42.

For the variant GDYM, the enrichment ratio is at most 0.25.

FDVI: the enrichment ratio is at most 0.25.

Turning to GDVM, the enrichment ratio stood at 28.9.

For GDDV, the enrichment ratio is at most 0.25.

Turning to GDVI, the enrichment ratio was found to be 20.

The values are drawn from a collection of fitness landscapes (doi:10.1126/science.1257360).
